Source: PubChem
In the library only some 2.2% were active in any assay of this set; here they are far more common.
LGR2 antag: inhibitors of bursicon-induced Drosophila LGR2 receptor cAMP signaling | inhibition, % at 9.99 µM | 380,000 tested, 0.35% active | HEK293 LGR2, CRE-luciferase, bursicon-stimulated, 4 h;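 active = drop in luminescence signal, shown as inhibition above about 50% in the replicate tests, limit read from the data, passing the limit was not always enough; inconclusive = probably only some replicates passing the limit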;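 note: agonist challenge used bursicon conditioned medium at about half maximal strength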
Shn3 inh set2: Schnurri-3 reporter inhibition in Clone20 osteoblasts; Clone20 osteoblast Shn3 3'UTR firefly luciferase, 24 h; inhibition, % at 12.5 µM; 360,000 tested, 0.52% active; AID 588674;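 active = mean inhibition of at least 75% with every replicate also reaching 75%; inconclusive = mean inhibition at least 75% but some replicate below; inactive = mean inhibition below 75%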
EWS-Fli block: blocks EWS/Fli oncoprotein-driven transcription | 350,000 tested, 0.67% active | inhibition, % at 12.6 µM | A673 NR0B1-luciferase reporter, viability-normalised | AID 651661;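 active = mean inhibition of at least 50% after viability correction, with every replicate also passing that limit; inconclusive = mean reaches 50% but only one of two replicates passes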;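 note: firefly luciferase signal divided by Alamar Blue viability fluorescence both relative to DMSO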
PAX8 reporter: lowers PAX8-driven luciferase in RMG-I cells; RMG-I TPO-luciferase reporter, SteadyGlo, 24 h; inhibition, % at 12.6 µM; 360,000 tested, 1.2% active;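 active = mean replicate inhibition at least 60% with every replicate also reaching 60%; inconclusive = only one of the two criteria is met; inactive = mean below 60% and not all replicates reaching 60%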;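 note: luciferase light reporting Pax8 driven TPO promoter activity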
TRPM1 prom inh: MITF TRPM1 promoter inhibition in SK-MEL-5 cells. 330,000 tested, 0.83% active. inhibition, % at 12.5 µM. SK-MEL-5 TRPM1 promoter luciferase, 24 h. AID 488899;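 active = mean inhibition across replicates of 60% or more, whatever share of single replicates reaches that level; inconclusive = some that reach 60%, reason not given; inactive = mean inhibition across replicates below 60%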
EBV LMP1 NFkB: reduces LMP1-driven NF-kappaB luciferase signal; 350,000 tested, 0.69% active; inhibition, % at 12.5 µM; LMP1-induced NF-kappaB luciferase reporter cells, luminescence; in the data active = inhibition above about 41%; inconclusive = no clear call, values can overlap the other calls
Of the large screens only hits and unclear results are named; the others gave an inactive call; ! = not confirmed by another sample.

Cn1c(=O)[nH]c(=O)c2c1nc([N+](=O)[O-])n2Cc1ccccc1	LGR2 antag inconclusive, Shn3 inh set2 98, PAX8 reporter 101, TRPM1 prom inh 93, EBV LMP1 NFkB 95
COc1ccc(-c2ccc(C3[C@@H]4CN(C(=O)Nc5cccc(F)c5)C[C@H]3N4)cc2)cc1 (some centres not stated)	PAX8 reporter 100! (no result: Shn3 inh set2, TRPM1 prom inh, EBV LMP1 NFkB)
OC(CSc1ccncc1)CC(O)c1ccccc1 (configuration not stated)	none (no result: LGR2 antag, Shn3 inh set2, TRPM1 prom inh, EBV LMP1 NFkB)
C#CC[N+](C)(C)CCCCCCCCCCCC	PAX8 reporter 87.2, TRPM1 prom inh 71.7 (no result: LGR2 antag)
CCCN(C)C[C@H]1Oc2ncc(-c3ccccc3F)cc2C(=O)N([C@@H](C)CO)C[C@H]1C	none (no result: Shn3 inh set2, PAX8 reporter, TRPM1 prom inh, EBV LMP1 NFkB)
COCCN1Cc2cccc(C(=O)Nc3ccc4c(c3)OCCO4)c2C1=O	Shn3 inh set2 87
COc1ccc(S(=O)(=O)N(C)C[C@H]2Oc3ccc(NC(=O)CCC(F)(F)F)cc3CC(=O)N([C@@H](C)CO)C[C@@H]2C)cc1	none (no result: Shn3 inh set2, TRPM1 prom inh, EBV LMP1 NFkB)
COc1cc(CCNC2=CC(=O)c3ncccc3C2=O)ccc1O	PAX8 reporter inconclusive, TRPM1 prom inh 113
C=C1C(=O)[C@]23C[C@H]1CCC2[C@]1(C)C(=O)CC[C@@](C)(C(=O)O)C1C[C@@H]3O (some centres not stated)	PAX8 reporter 65 (no result: TRPM1 prom inh, EBV LMP1 NFkB)
CCOc1ccc2nc(N/C(N)=N/C(=S)Nc3ccc(C)c(C)c3)nc(C)c2c1	PAX8 reporter 132
O=C(N/N=C/c1ccc(O)cc1O)c1ccc(NC(=O)C2CCCCC2)cc1	TRPM1 prom inh 67.3 (no result: EWS-Fli block)
Cc1ccc(C(=O)O/N=C(\N)c2ccccn2)c(Cl)c1	LGR2 antag 103, EWS-Fli block 86, PAX8 reporter 105, EBV LMP1 NFkB 83 (no result: TRPM1 prom inh)
Cc1ccc(S(=O)(=O)Nc2ccc3c(c2)C(=O)N([C@H](C)CO)C[C@@H](C)[C@H](CN(C)C(=O)Nc2ccc(C(F)(F)F)cc2)OCCCC[C@@H](C)O3)cc1	PAX8 reporter 69 (no result: Shn3 inh set2, TRPM1 prom inh, EBV LMP1 NFkB)
Cc1ccc(S(=O)(=O)c2nc(S(=O)(=O)c3ccccc3)sc2N2CCN(CCO)CC2)cc1	PAX8 reporter 71
O=C(NCC[C@@H]1CC[C@H](NC(=O)C2CCCC2)[C@H](CO)O1)Nc1ccc(Cl)cc1	none (no result: Shn3 inh set2, TRPM1 prom inh, EBV LMP1 NFkB)
O=C(c1ccccc1)c1coc2c1C(=O)c1ccccc1C2=O	none
CS(=O)(=O)c1ccc(C(=O)OCC(=O)N2CCN(CCC3CCCCC3)CC2)cc1[N+](=O)[O-]	Shn3 inh set2 95.9, EWS-Fli block 54.1, PAX8 reporter 105.1 (no result: TRPM1 prom inh, EBV LMP1 NFkB)
Cc1cc(C)c2nc(Cl)c(CN(Cc3ccco3)C(=O)Nc3ccccc3C)cc2c1	EWS-Fli block 56 (no result: PAX8 reporter)
CC(=NNC(=S)Nc1ccccc1Cl)c1ccccn1	Shn3 inh set2 90, PAX8 reporter 71, EBV LMP1 NFkB 57
CCCSc1ccc2nc(-c3ccccc3)cn2c1	LGR2 antag inconclusive, TRPM1 prom inh 79, EBV LMP1 NFkB 68 (no result: EWS-Fli block)
COc1ccc(/C=N/NC(=O)c2ccc(CSc3nc(C)cc(C)n3)cc2)cc1O	none
Cc1cccc(N=C2NN=C(c3ccccc3F)CS2)c1C	none
Cc1cc(Br)ccc1OCCn1ccnc1	PAX8 reporter 73
CCCNC(=O)C[C@@H]1CC[C@@H]2[C@H](COC[C@H](O)CN2C(=O)Nc2cccc(Cl)c2)O1	none (no result: Shn3 inh set2, EWS-Fli block, PAX8 reporter, TRPM1 prom inh, EBV LMP1 NFkB)
CCCN1Cc2cccc(C(=O)N3CCN(c4cc(Cl)ccc4C)CC3)c2C1=O	none (no result: LGR2 antag, EWS-Fli block, PAX8 reporter, TRPM1 prom inh)
COc1ccc2cc(-c3cc(C(=O)OCC(=O)Nc4c(C)n(C)n(-c5ccccc5)c4=O)c4ccccc4n3)ccc2c1	LGR2 antag inconclusive, EBV LMP1 NFkB 58 (no result: EWS-Fli block)
O=C(C[C@@H]1CC[C@H]2[C@@H](COC[C@@H](O)CN2C(=O)Nc2ccc(F)cc2)O1)NC1Cc2ccccc2C1	none (no result: Shn3 inh set2, TRPM1 prom inh, EBV LMP1 NFkB)
CSC(=S)NN=C(C)c1cccc(C)n1	LGR2 antag inconclusive, Shn3 inh set2 93, PAX8 reporter 76, TRPM1 prom inh 74
CCCNC(=O)N1C[C@@H](O)COC[C@@H]2O[C@@H](CC(=O)NCCCN3CCOCC3)CC[C@H]21	none (no result: Shn3 inh set2, TRPM1 prom inh, EBV LMP1 NFkB)
CN(C)S(=O)(=O)c1ccc(Cl)c(C(=O)NCCNC(=O)c2cc(S(=O)(=O)N(C)C)ccc2Cl)c1	EBV LMP1 NFkB 71
O=C(c1ccc(F)cc1)N1CC(=O)N2[C@H](CO)[C@H](c3ccc(-c4cccnc4)cc3)[C@H]2C1	none (no result: Shn3 inh set2, TRPM1 prom inh, EBV LMP1 NFkB)
COc1ccc(NC(=O)N2C[C@@H]3N[C@H](C2)[C@@H]3c2ccc(-c3ccc(OC)cc3)cc2)cc1	PAX8 reporter 93 (no result: Shn3 inh set2, TRPM1 prom inh, EBV LMP1 NFkB)
CC1(C)CC(=O)c2sc(NC(=O)CCS(=O)(=O)c3ccccc3)nc2C1	PAX8 reporter 108.7 (no result: TRPM1 prom inh)
O=S(=O)(c1ccc(F)cc1)N1CCCCN2[C@H](C1)[C@H](c1ccc(C#CC3CCCC3)cc1)[C@@H]2CO	none (no result: LGR2 antag, Shn3 inh set2, TRPM1 prom inh, EBV LMP1 NFkB)
COc1ccc(CNC(=O)c2c(O)c3cc(OC)c(OC)cc3[nH]c2=O)cc1OC	none
C=C1C(=O)[C@]23C[C@H]1CCC2[C@]1(C)CCC[C@@](C)(C(=O)O)C1C[C@@H]3O (some centres not stated)	Shn3 inh set2 89, PAX8 reporter 117 (no result: TRPM1 prom inh, EBV LMP1 NFkB)
C[C@@H]1CCCCO[C@H](CN(C)Cc2ccc(Cl)c(Cl)c2)[C@H](C)CN([C@@H](C)CO)C(=O)c2cc(NC(=O)Nc3ccc(C(F)(F)F)cc3)ccc2O1	PAX8 reporter 90.1 (no result: Shn3 inh set2, TRPM1 prom inh, EBV LMP1 NFkB)
COC(=O)c1[nH]c2ccc(C)cc2c1NC(=O)NC1CCCCC1	EBV LMP1 NFkB 73 (no result: EWS-Fli block, PAX8 reporter)
N/C(=N\OC(=O)c1ccccc1Cl)c1ccncc1	none
N/C(=N\NC(=O)Nc1ccccc1)c1ccccn1	none (no result: TRPM1 prom inh, EBV LMP1 NFkB)
COc1ccc(S(=O)(=O)Nc2cc3c(cc2C(C)=O)OCO3)cc1	EWS-Fli block 55
O=C(C[C@H]1CC[C@@H]2[C@H](COC[C@@H](O)CN2C(=O)Nc2ccccc2)O1)NCCc1ccncc1	none (no result: Shn3 inh set2, TRPM1 prom inh, EBV LMP1 NFkB)
O=C(Nc1nnc(SCc2ccc(F)cc2)s1)c1cccnc1Cl	none
COc1ccc(NC(=O)C(Sc2nnc(-c3ccncc3)n2-c2ccccc2C)c2ccccc2)cc1Cl (configuration not stated)	PAX8 reporter 115
CSC(SC)=C(C#N)C(=O)c1ccccc1	EWS-Fli block inconclusive, TRPM1 prom inh 64.9
CCCC#Cc1cnc2c(c1)C(=O)N([C@H](C)CO)C[C@H](C)[C@H](CN(C)C(=O)c1ccc3c(c1)OCO3)O2	none (no result: Shn3 inh set2, TRPM1 prom inh, EBV LMP1 NFkB)
CCCS(=O)(=O)c1nc(S(=O)(=O)c2ccc(C)cc2)c(N2CCN(C)CC2)s1	none
CS(=O)(=O)N1Cc2cc(C(=O)O)nc(-c3cccc(-c4ccccc4F)c3)c2[C@H]1CCO	none (no result: Shn3 inh set2, EWS-Fli block, PAX8 reporter, TRPM1 prom inh, EBV LMP1 NFkB)
CCCC#Cc1cnc2c(c1)C(=O)N([C@H](C)CO)C[C@H](C)[C@@H](CN(C)C(=O)Nc1ccccc1F)O2	none (no result: Shn3 inh set2, PAX8 reporter, TRPM1 prom inh, EBV LMP1 NFkB)
C[C@H]1CCCCO[C@@H](CN(C)Cc2ccc(C(F)(F)F)cc2)[C@@H](C)CN([C@@H](C)CO)C(=O)c2cc(NS(=O)(=O)c3cccs3)ccc2O1	PAX8 reporter 96.4 (no result: Shn3 inh set2, TRPM1 prom inh, EBV LMP1 NFkB)
CC(C)(C)OC(=O)NCc1ccc(CNC(=O)c2[nH]cnc2C(=O)NCC(=O)OCc2ccccc2)cc1	LGR2 antag 81.9
O=C(c1ccc([N+](=O)[O-])o1)N1CCN(c2nc3c(F)cc(F)cc3s2)CC1	TRPM1 prom inh 79.3
